Potency data for 13 molecules are collected here from PubChem BioAssay (NCATS).

Records with an inconclusive call do not appear. A call without a number means that no potency is given here. The source made the active and inactive calls. The call rests on the fitted dose curve; in most records, active means well fitted cell-killing curve with a large enough effect; inconclusive means small, poorly fitted or top-dose-only effect, or effect the other way; inactive means no such curve, though single readings can be large or run the other way.
Potency means the concentration at half of the fitted maximal effect.

The nature of this experiment: Viability qHTS for spleen associated tyrosine kinase inhibitor (SYKi) naive MV4-11 cells (AID 1963823). Further: nearly all actives have a fitted effect of over 40% in size. The note with it: MV4-11 AML viability, CellTiter-Glo luminescence, 72 h; series mostly up to 45 µM. In a few lines: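 Cells: MV4-11, SYK inhibitor naive, 500 per well. Treatment: library compounds, 72 hr, 37 C, 5% CO2. Read-out: CellTiter-Glo luminescence after 10 min RT.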
(Quantitative high-throughput screening tests each substance at several concentrations.)
In the case of `C=C(C)C(=O)OC1CC(CO)CCC/C(CO)=C/C2OC(=O)C(=C)C21` (stereo not drawn), the Potency is 1610 nM (active). Then `CC(=O)c1c(C)cc(O)cc1O[C@@H]1O[C@H](CO)[C@@H](O)[C@H](O)[C@H]1O`, with “inactive”; and `COC(=O)[C@H](OC(C)=O)[C@H]1C(C)(C)C(=O)[C@H]2CC3=C4CC(=O)O[C@@H](c5ccoc5)[C@]4(C)CCC3[C@@]1(C)C2=O` (stereo partly drawn), with “inactive”. Consider `CC(=O)C1CCC(=O)N1Cc1ccccc1` (stereo not drawn), for which the Potency result is “inactive”. As for `C#CC(=O)N(c1ccc(OC)cc1OC)C(C(=O)NCC(=O)OCC)c1cccs1` (stereo not drawn), the Potency is 116 nM (active). Then `COc1ccc(C(=O)N(CCC(C)C)Cc2nc(C)c(C)n2Cc2ccccc2C)c(OC)c1`, with 20600 nM (active); and `CC(C)(O)/C=C/CC(C)(O)C1C(O)CC2(C)C3CCC4C(C)(C)C(=O)CCC4(C)C3CCC12C` (stereo not drawn), with “inactive”; and `CC(=O)O[C@H]1[C@@]2(O)C[C@H](C)[C@H](OC(=O)c3ccccc3)[C@@H]2[C@@H](OC(=O)CO)[C@]2(OC(C)=O)C[C@H]3C(=O)C(C)(C)C[C@@H]3[C@@]1(C)[C@H]2OC(C)=O`, with “inactive”.

As to `CC(C)(Cc1ccccc1)NCC(O)c1ccc(O)c(NS(C)(=O)=O)c1` (stereo not drawn), the Potency entry was “inactive”. Then `CC1(C)CC(=O)N(CCCCN2CCN(c3ncccn3)CC2)C(=O)C1`, with “inactive”. Then `COc1cc(CC(COC2OC(CO)C(O)C(O)C2O)c2cc(/C=C/CO)cc(OC)c2O)ccc1O` (stereo not drawn), with “inactive”; and `CC1CCC2(O1)C(C)(C)CC(O[C@@H]1O[C@H](CO[C@@H]3OC[C@](O)(CO)[C@H]3O)[C@@H](O)[C@H](O)[C@H]1O)CC2(C)O` (stereo partly drawn), with “inactive”; and `NCc1ccc(Nc2ncc(F)c(Nc3ccccc3)n2)cc1`, with 651 nM (active).
